According to PubChem BioAssay (NCI):
Compounds without any hit were thinned out: in the full panel of roughly 83,000, 20% have a hit.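 Single-dose data. Exposure time 48 hours. Values below 10 considered active.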 A number with no mark means an inactive call. The source made the active and inactive calls.

Experiments:
Assay in all cases: NCI-60 one-dose screen, 48 h (100 = growth as untreated, 0 = no growth, -100 = all killed)
Settings in all cases: 10 µM
[1] = tested on: DU-145 prostate
[2] = tested on: K-562 leukemia
[3] = tested on: MALME-3M melanoma
[4] = tested on: MDA-MB-231 breast
[5] = tested on: RXF 393 renal
[6] = tested on: SF-268 CNS
[7] = tested on: SF-295 CNS
[8] = tested on: SF-539 CNS
[9] = tested on: UACC-257 melanoma
[10] = tested on: M14 melanoma
[11] = tested on: HCT-15 colon
[12] = tested on: HT29 colon
[13] = tested on: SNB-75 CNS
[14] = tested on: SNB-19 CNS
[15] = tested on: U251 CNS
[16] = tested on: PC-3 prostate
[17] = tested on: SK-MEL-5 melanoma
[18] = tested on: UACC-62 melanoma
[19] = tested on: LOX IMVI melanoma
[20] = tested on: SK-MEL-28 melanoma

Row | Compound | growth [1] | growth [2] | growth [3] | growth [4] | growth [5] | growth [6] | growth [7] | growth [8] | growth [9] | growth [10] | growth [11] | growth [12] | growth [13] [%] | growth [14] | growth [15] | growth [16] | growth [17] | growth [18] | growth [19] | growth [20]
1 | O=S(=O)(O)c1ccc(Cl)cc1 | 101% | 99.7% | 98.2% | 107% | 123% | 95.1% | 109% | 102% | 99.2% | 99.7% | 100% | 93.6% | 100 | 102% | 101% | 96.5% | 98.3% | 99.8% | 96.3% | 113%
2 | CS(=O)(=O)c1nccc(-c2c(-c3cccc(OCc4ccccc4)c3)nc3sccn23)n1 | -59.6% (active) | 47.1% | 58.7% | 61.4% | 90.7% | 97% | 101% | 90% | 27.8% | 72.3% | 49.4% | 77.9% | 97.5 | 88.6% | 89.1% | 66.2% | 0.137% (active) | 62.4% | 28.6% | 77.1%
3 | COc1cc(C(=O)n2nc(-c3cc(OC)c(OC)c(OC)c3)nc2N)cc(OC)c1OC | 101% | 77.8% | 103% | 108% | 114% | 93.4% | 92.7% | 96.6% | 101% | 89.9% | 100% | 82.7% | 81.9 | 102% | 97.3% | 95.7% | 94.5% | 102% | 95.8% | 97%
4 | COc1ccc(-c2cc(-c3ccc(Cl)cc3)nc(SCCCCCCC(=O)NO)n2)cc1OC | 82.4% | 36.1% | 42.5% | 70.8% | 57.5% | 91.9% | 77.1% | 58.4% | 72.1% | 44.4% | 30.5% | 46.7% | 34 | 60.6% | 59.8% | 58.6% | 1.04% (active) | 28.1% | 0.604% (active) | 72.9%
5 | COc1ccc2c(c1)C(=O)/C(=C/c1ncc([N+](=O)[O-])n1C)O2 | -13.6% (active) | 1.52% (active) | -56.2% (active) | -18.1% (active) | -54.4% (active) | -39.7% (active) | -18.4% (active) | -29.4% (active) | -43.9% (active) | -37.7% (active) | 6.82% (active) | -20.5% (active) | 69.5 | -16.6% (active) | -25.4% (active) | 101% | -89% (active) | -68.4% (active) | -68.1% (active) | -22.4% (active)
6 | CC(C)(C)OC(=O)CN1CCc2c(sc3ncnc(N/N=C/c4cccc5ccccc45)c23)C1 | 66.4% | 6.22% (active) | 72.2% | 39.9% | 55.9% | 60.2% | 51.5% | 24.3% | 38.8% | 42.7% | 16.7% | 45% | 46 | 53.7% | 45.7% | 31.9% | 11.1% | 6.64% (active) | 26.2% | 50.1%
7 | C=CCn1c(SCC(=O)Nc2ccc(C(=O)/C=C/c3ccc(OC)cc3)cc2)nnc1-c1ccc(OC)c(OC)c1 | 97.7% | 63.6% | 110% | 72.3% | 84.7% | 84.1% | 93.5% | 102% | 84.6% | 89.6% | 83.8% | 89.8% | 76.4 | 89% | 87.4% | 67.2% | 62.8% | 75.7% | 86.5% | 105%
8 | O=C(Cn1cc(CO)nn1)Nc1nc2ccccc2s1 | 113% | 94.8% | 93.8% | 100% | 112% | 99% | 106% | 95% | 104% | 94.7% | 105% | 99.5% | 92.4 | 96.9% | 102% | 96.3% | 102% | 97% | 95.1% | 106%
9 | C=CCN(CC=C)C(=O)[C@H](CC)[C@@H]1CC[C@@H](C)[C@@H]([C@H](C)[C@@H](O)[C@@H](C)C(=O)[C@H](CC)C2O[C@]3(C=CC(=O)[C@]4(CC[C@@](C)([C@H]5CC[C@](O)(CC)[C@H](C)O5)O4)O3)[C@H](C)C[C@@H]2C)O1 (stereo not given in full) | 74.8% | 18.7% | -25.1% (active) | 23.1% | 21.4% | 58.9% | 5.69% (active) | 53.2% | 20.6% | 17.3% | 11.5% | 16.7% | 38.7 | 23.8% | 30.5% | 14.7% | -12.3% (active) | 10.7% | 36.9% | 19.8%
10 | COc1cc2cc(Oc3ccc(NC(=O)Nc4cccc(C(F)(F)F)c4)cc3)c(C)nc2cc1OC | 26.7% | 11.5% | 7.22% (active) | -8.32% (active) | -13.1% (active) | 29.2% | -15% (active) | 11.7% | -14.5% (active) | 22.7% | 15.2% | 6.55% (active) | 13 | 31.4% | -85.7% (active) | 0.0827% (active) | -86.1% (active) | 14.5% | 9.78% (active) | 26.7%
11 | COc1cc2cc(Oc3ccc(NC(=O)c4cc(C(F)(F)F)cc(C(F)(F)F)c4)cc3)c(C)nc2cc1OC | 60.4% | 23.3% | 73.7% | 59.2% | 56.8% | 74.7% | 6.46% (active) | 75.2% | 60.4% | 61.6% | 38.1% | 49.8% | 62.1 | 49.9% | 13.3% | 17.5% | 16.6% | 33.2% | 66% | 84.9%
12 | CN1CCN(CC(=O)Nc2cccc(-n3cc(-c4ccncc4)c(-c4ccc(Cl)c(O)c4)n3)c2)CC1 | 19.4% | 11.8% | 46.3% | 46.1% | 35% | 47.7% | 21.8% | 0.848% (active) | 24.9% | 8.05% (active) | 40.5% | 4.08% (active) | 30.5 | 55.5% | 30.8% | 26.6% | 27.3% | 48.3% | 14.6% | 60.8%
13 | OCC1OC2C(NC(=S)N2c2ccccc2)C(O)C1O (stereo not given) | 107% | 108% | 131% | 99.8% | 108% | 96.8% | 99.8% | 102% | 102% | 120% | 99.2% | 101% | 99.6 | 91.9% | 97.5% | 96% | 98.5% | 98.7% | 100% | 105%
14 | O=S(=O)(O)c1cccc(Nc2ccc3ccccc3c2)c1 | 109% | 98.7% | 88.1% | 90.1% | 107% | 95.8% | 104% | 102% | 89.7% | 92.7% | 110% | 99% | 78.2 | 96.3% | 95.5% | 79% | 99% | 88.1% | 93.4% | 108%
15 | CC(C)(C)OC(=O)N1CCc2c(sc3ncnc(N/N=C/c4ccc(Br)cc4)c23)C1 | 92.6% | 15.1% | 51.3% | 73.2% | 66.4% | 82.2% | 49% | 60.7% | 73.4% | 47.7% | 28.1% | 33.8% | 61.8 | 69.5% | 67.3% | 44% | 24% | 42.2% | 54.8% | 63.2%
